SMILES strings stand for the structures. Values joined by “and” are separate entries in the source; they are usually repeats but may differ in a detail not shown here. Equal values may be shown once. About 5,700 (36%) of roughly 16,000 compounds were called active. Another 24% or so got no clear call; they are omitted. This is one part of the list. Unmarked numbers belong to inactive results. The call rests on the fitted dose curve; in most records, active means well fitted curve in the direction sought with a large enough effect; inconclusive means small, poorly fitted or top-dose-only effect, or effect the other way; inactive means no such curve, though single readings can be large or run the other way.
On the % scale 0 is the no-effect control and ±100 the full control effect.

Cytochrome P450 1A2 (Homo sapiens), sequence (P05177 whole entry, looked up): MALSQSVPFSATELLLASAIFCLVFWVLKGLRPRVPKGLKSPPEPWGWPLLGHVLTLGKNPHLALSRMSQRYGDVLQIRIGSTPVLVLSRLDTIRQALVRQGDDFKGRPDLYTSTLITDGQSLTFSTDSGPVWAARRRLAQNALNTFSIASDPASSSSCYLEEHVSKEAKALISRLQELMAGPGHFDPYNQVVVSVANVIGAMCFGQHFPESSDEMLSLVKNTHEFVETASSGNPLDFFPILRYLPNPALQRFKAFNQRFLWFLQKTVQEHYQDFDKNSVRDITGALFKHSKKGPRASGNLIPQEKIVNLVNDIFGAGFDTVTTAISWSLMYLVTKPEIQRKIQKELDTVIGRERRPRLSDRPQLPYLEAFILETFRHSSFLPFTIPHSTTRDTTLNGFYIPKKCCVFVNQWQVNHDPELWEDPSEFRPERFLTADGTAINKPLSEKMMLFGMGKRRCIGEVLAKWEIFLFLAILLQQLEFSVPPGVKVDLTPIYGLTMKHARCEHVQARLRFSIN

This assay addresses Cytochrome P450 1A2 (Homo sapiens) (UniProt P05177). The experiment in a line: Cytochrome panel assay with activity outcomes. To be noted: recombinant CYP, pro-luciferin dealkylation, luminescence, p450-cyp1a2; series mostly up to 57.1 µM; activity, negative = inhibition: at the top concentration.
For `COc1ccc(S(=O)(=O)N2CC3C4C=CC(C4)C3C2)cc1` (stereo not given), the “activity, negative = inhibition” value is -14%. With `CCOC(=O)c1c(C)nc2sc3c(=O)n(-c4ccc(OC)cc4)nnc3c2c1-c1ccc(OC)cc1`, the “activity, negative = inhibition” value was 10.4%. For `COCCNC(=O)c1sc2nc(-c3ccccc3)cn2c1C`, the concentration at half-maximal activity (AC50) was 2 µM (active).

With `CN1CCN(c2ccnc(-c3ccoc3)n2)CC1`, the AC50 was 12.6 µM (active).

With `C/C(CCN1CCCCc2nc(C)c(C)cc21)=N\O[C@@H](C)c1cn([C@H](CO)Cc2ccccc2)nn1`, the activity, negative = inhibition was -1.07% [at 11.4 µM] and -1.23% [at 11.4 µM]. As to `c1ccc(CNc2ccnc(-c3ccoc3)n2)cc1`, the concentration at half-maximal activity (AC50) is 2.51 µM (active). In the case of `Cc1cccc([C@@H]2CN(C)CCc3c2cc(O)c(O)c3Cl)c1`, the “activity, negative = inhibition” value was -2.57%.

As to `CCCNS(=O)(=O)c1ccc(OCC(=O)OC)cc1`, the “activity, negative = inhibition” value was -14.8%. `CCOC(=O)/C(C#N)=C\N(C)C`: the “activity, negative = inhibition” value is -18.7%. With `CC(C)[C@@H](OCc1ccccc1)[C@H](C)/C=N\OC[C@@H](O)[C@@H]1O[C@@H]2OC(C)(C)O[C@@H]2[C@H]1O`, the activity, negative = inhibition was -0.825% [at 11.4 µM]. With `CCC(C)Nc1c([N+](=O)[O-])cc(C)cc1[N+](=O)[O-]` (stereo not given), the concentration at half-maximal activity (AC50) was 1.78 µM (active). On the same count and under the same terms, then `O=C(N/N=C/c1ccc(O)cc1)c1ccc(COc2cc(Cl)ccc2Cl)o1`, with 4.47 µM (active).

For `N[C@H](CCC(=O)NCS(=O)(=O)O)C(=O)O`, the “activity, negative = inhibition” value is -1.79%. For `Cc1cccc(NC(=S)N/N=C/c2ccc([N+](=O)[O-])s2)c1`, the AC50 was 1.41 µM (active). For the molecule `CCOc1cc(/C=N/O)cc(Cl)c1OC`, the AC50 was 1.41 µM (active).

Consider `CCCCNC(=O)NC1C(NC(=O)NCCCC)N(C)C(=O)N1C` (stereo not given), for which the AC50 entry is “inactive”. Same read-out and setting: as for `Fc1ccccc1NC(=S)NCCc1ccccc1`, the figure is 5.62 µM (active). For `CN(C)c1ncc2nc(-c3cccs3)c(=O)n(C[C@H]3CCCO3)c2n1`, the AC50 is 1.58 µM (active). With `Nc1c2ccccc2nc2c(O)cccc12`, the half-maximal activity concentration (AC50) was 6.31 µM (active).

Regarding `CCOC(=O)c1ccc(-c2ccc(CO)o2)cc1`, the AC50 was 2.51 µM (active).

Consider `O=C(NCc1ccccc1)c1ccc2c(c1)C(=O)N(CC1CCCO1)C2=O` (stereo not given), for which the “activity, negative = inhibition” value is -10.7%.

For the molecule `O=c1cc(-c2ccccc2)[nH]c2nc(Cl)ccc12`, the AC50 was 0.398 µM (active).

For the molecule `COc1ccc2[nH]cc(CCNc3cc(-c4ccc(C(=O)N(C)C)cc4)ncn3)c2c1`, the concentration at half-maximal activity (AC50) was 20 µM (active).

Turning to `c1cn(-c2ccnc(-c3ccc4c(c3)OCO4)n2)cn1`, the AC50 is 0.0251 µM (active). Same read-out and setting: as for `Oc1cccc(-c2nc3c4c(ncn3n2)-c2ccccc2CC42CCCC2)c1`, the figure is 10 µM (active); as for `c1ccc(-c2ccc(N3CC[C@@]4(CCCNC4)C3)cc2)cc1`, 12.6 µM (active). `CCCc1nnc(SCC(=O)O)n1/N=C/c1ccc2c(c1)OCO2`: the half-maximal activity concentration (AC50) is 15.8 µM (active). As for `Cc1ccc(NC(=S)NCCN2CCOCC2)cc1C`, the “activity, negative = inhibition” value is -29.3%. Consider `Cc1ccc(C(=O)N/N=C/c2sc(=O)n(Cc3cccc(C(=O)O)c3)c2Cl)cc1`, for which the “activity, negative = inhibition” value was 19%. As to `COc1cccc(C(=O)Nc2nc3c(s2)CN(C)CC3)c1`, the AC50 is 12.6 µM (active). For the molecule `CC1CCN(CC[C@@H]2CCCN2S(=O)(=O)c2cccc(O)c2)CC1`, the “activity, negative = inhibition” value is -10.4%. Still for that read-out and setting: then `Cc1ccc(NC(=O)c2ccc(CSc3nnc(-c4ccncc4)n3C)cc2)cc1`, with 7.07%; and `CN1CCc2nc(N)nc(-c3nc(N)nc4c3CN(C)CC4)c2C1`, with -3.87% [at 2.29 µM]. `O=c1c(-c2ccc(F)cc2)nc2cnc(Oc3cccc(Cl)c3)nc2n1C1CC1`: the AC50 was 0.316 µM (active).

Take `C[C@@H]1c2cccc(O)c2C(O)=C2C(=O)[C@@]3(O)C(O)=C(C(N)=O)C(=O)[C@@H](N(C)C)[C@@H]3[C@@H](O)[C@@H]21`: the AC50 result was “inactive”. On to `CCOC(=O)c1ccc(N)cc1`, for which the AC50 was 2 µM (active).

Turning to `Cc1ccc(S(=O)(=O)N[C@H]2COC(=O)[C@@H](C)COC(=O)[C@H](C)NC(=O)C/C=C\[C@H]2C)cc1`, the “activity, negative = inhibition” value was -11.4% [at 11.4 µM]. Still for that read-out and setting: as for `CC[n+]1c(P(=O)([O-])c2ccccc2)[nH]c2ccccc21`, the figure is 21.3%. As for `CO[C@@H]1COC(=O)C/C=C\[C@@H](C)COC(=O)[C@H](Cc2ccccc2)NC(=O)C/C=C\[C@H]1C`, the activity, negative = inhibition was 5.59% [at 11.4 µM]. Turning to `CC1(C)CC2(CC(c3cccs3)c3cc(Cl)c(O)cc3O2)NC(=S)N1` (stereo not given), the “activity, negative = inhibition” value was -22.7%. Take `Clc1ccccc1-c1cc(NCc2cccnc2)ncn1`: the half-maximal activity concentration (AC50) is 3.16 µM (active). As to `O=C(Cc1cccs1)N/N=C/C(Br)=C/c1ccccc1`, the AC50 was 5.01 µM (active). Regarding `Cc1cc(C)nc(Nc2n[nH]c(-c3cccc4ccccc34)n2)n1`, the half-maximal activity concentration (AC50) is 4.47 µM (active).

For the molecule `CCN1C(=O)[C@H]2[C@H]3[C@H](O)[C@H](O)C/C(=N/OC[C@@H](O)[C@H]4O[C@H]5OC(C)(C)O[C@H]5[C@@H]4O)[C@@H]3CC[C@@H]2C1=O`, the activity, negative = inhibition was -1.85% [at 11.4 µM]. The same measure, in the same setting: then `Cc1c(C(=O)NC2CCCc3ccccc32)oc2ccc(S(=O)(=O)N3CCOCC3)cc12` (stereo not given), with -18%; and `COc1ccc(NS(=O)(=O)c2ccc(I)cc2)cc1N1CCN(C)CC1`, with 5.42%. `O=[N+]([O-])c1ccc(/C=N/N/C(=N/c2ccccn2)c2ccccn2)cc1`: the AC50 was 12.6 µM (active). In the case of `N[C@@H](Cc1ccccc1)C(=O)O`, the activity, negative = inhibition is -14% [at 11.4 µM]. For the molecule `Cc1ccc(N(CCC#N)C(=O)CSc2ccc3c(c2)OCCO3)cc1`, the half-maximal activity concentration (AC50) is 2 µM (active). Consider `CCCN1C2=NCCCN2c2ccccc21`, for which the “activity, negative = inhibition” value was -19%.

In the case of `CCOC(=O)C1=C(c2ccccc2)N=c2s/c(=C\c3cccc(O)c3)c(=O)n2C1c1cccs1` (stereo not given), the half-maximal activity concentration (AC50) is 25.1 µM (active). Turning to `Nc1ncc(-c2ccccc2)n1CC1CCCO1` (stereo not given), the AC50 is 15.8 µM (active).

For the molecule `Cc1ccc(S(=O)(=O)N2CCN(C(=O)c3ccccc3)C2C(C)C)cc1` (stereo not given), the “activity, negative = inhibition” value was -9.28%. Still for that read-out and setting: as for `O=C(OC1CCN(c2ncc(C(F)(F)F)cc2Cl)CC1)c1cccc(C(F)(F)F)c1`, the figure is -26.7%. Turning to `CCCCNC(=O)Cc1coc2ccc3ccccc3c12`, the AC50 was 4.47 µM (active). Turning to `c1ccc2c(c1)ncn2-c1ccc(-c2ccnc(-c3ccncc3)n2)cc1`, the concentration at half-maximal activity (AC50) is 0.316 µM (active). For the molecule `Cc1nc2ncnn2c(C)c1CCC(=O)NCc1ccccc1`, the “activity, negative = inhibition” value was -2.47%.

Regarding `O=c1c2ccc(Cl)cc2nc(-c2cccc(C(F)(F)F)c2)n1O`, the concentration at half-maximal activity (AC50) is 1.26 µM (active). Consider `CCCCNC(=O)C1CCN(Cc2ccccn2)CC1`, for which the “activity, negative = inhibition” value is 5.66%.

Consider `FC(F)(F)c1nc2ccccc2nc1N/N=C\c1ccccc1`, for which the AC50 is 0.562 µM (active). Still for that read-out and setting: as for `CCN(CC)c1ccc(/C=C/c2nc3ccccc3s2)cc1`, the figure is 2.51 µM (active). Turning to `COc1ccc2[nH]cc(CCNc3nc(-c4ccc(N(C)C)cc4)nc4ccccc34)c2c1`, the AC50 was 1.26 µM (active).

Regarding `COC(=O)c1ccc(NC(=O)c2ccccc2NS(=O)(=O)c2ccccc2)cc1`, the “activity, negative = inhibition” value is -26.7%. For `O=C(O)c1cccnc1SCC(=O)N1CCCCCC1`, the “activity, negative = inhibition” value was -7.56%. Same read-out and setting: as for `Cn1c[n+](C)cc1/C=N/O`, the figure is 13.8%.

The values above are taken from PubChem BioAssay AID1851 (National Center for Advancing Translational Sciences (NCATS), 2009).
